The text below walks through data of PubChem BioAssay (EPA / NIEHS).

By AC50 is commonly meant the concentration at which the activity in the assay is half-maximal.

A short description of test [1]: ATG_TCF_b_cat_CIS: Attagene CIS-FACTORIAL HepG2 Assay for human T-Cell-Factor with beta-catenin (TCF/b-cat) (AID 2282965; active = hit-call score of the fitted dose curve at least 0.9, where 1 is the maximum; inactive = score below 0.9). As to conditions: HepG2 TCF/beta-catenin cis-reporter transcription, actives raise or lower the signal. Summed up:
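In this cis-format system, transfected HepG2 cells report endogenous transcription factor activity. Readout after 24 h exposure is reporter transcript abundance from RT-PCR and capillary electrophoresis, analysed for gain or loss of signal versus DMSO.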

A short description of test [2]: ATG_TAL_CIS: Attagene CIS-FACTORIAL HepG2 Assay for human TAL Basal Promoter (AID 2282966; active = hit-call score of the fitted dose curve at least 0.9, where 1 is the maximum; inactive = score below 0.9;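 also: background control endpoint measuring basal TAL promoter reporter mRNA not a specific factor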). The settings on record: HepG2 Attagene cis-factorial TAL promoter reporter; actives raise or lower the signal. In outline: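 After 24 hours of chemical exposure, transfected HepG2 cells yielded RNA that was converted to 6-FAM-labelled, HpaI-digested reporter fragments for capillary electrophoresis. Values derive from bidirectional fitting against DMSO controls.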

Test [3] is described as follows: ATG_TGFb_CIS: Attagene CIS-FACTORIAL HepG2 Assay for human Transforming Growth Factor (TGF) (AID 2282967; active = hit-call score of the fitted dose curve at least 0.9, where 1 is the maximum; inactive = score below 0.9). As to conditions: HepG2 Attagene CIS TGFb reporter, mRNA transcription; actives raise or lower the signal. Summed up:
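Transient MRTU transfection of HepG2 (FuGene 6). Dose 24 h. TriZol RNA, oligo(dT) RT, PCR, 6-FAM primer extension, HpaI cut, CE. Bidirectional fit, DMSO = baseline.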

Test [4] is described as follows: ATG_VDRE_CIS: Attagene CIS-FACTORIAL HepG2 Assay for human Vitamin D Receptor Element (VDRE) (AID 2282968; active = hit-call score of the fitted dose curve at least 0.9, where 1 is the maximum; inactive = score below 0.9). As to conditions: HepG2 VDRE cis-reporter transcription, actives raise or lower the signal. In outline:
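Transfected HepG2 reporter cells, chemical treatment 24 h. RNA isolated, cDNA amplified with reporter-specific primers, products analysed by capillary electrophoresis. Endpoint fitted in both directions versus DMSO.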

For test [5], the target named is Nuclear receptor subfamily 1 group I member 3 (Homo sapiens) (UniProt Q14994). In words: ATG_CAR_TRANS: Attagene TRANS-FACTORIAL HepG2 Assay for human Constitutive Androstane Receptor (CAR) (AID 2282969).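 Also: activators raise reporter mRNA above DMSO so AC50 marks induction.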 The settings on record: HepG2 Attagene TRANS-FACTORIAL CAR reporter. In outline:
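Steps: transient transfection of HepG2 with multiple GAL4-UAS reporter units; 24 h compound incubation; RNA isolation, RT-PCR, 6-FAM primer extension, HpaI digest; capillary electrophoresis. Gain-of-signal relative to DMSO negative control.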

Test [6] has as its target Estrogen receptor (Homo sapiens) (UniProt P03372). Briefly: ATG_ERa_TRANS: Attagene TRANS-FACTORIAL HepG2 Assay for human Estrogen Receptor alpha (ERa) (AID 2282970). As to conditions: HepG2 Attagene TRANS ERa GAL4 reporter, mRNA. In outline: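 Liver-derived HepG2 cells expressing chimeric nuclear receptor-Gal4 proteins from transient transfection were exposed for 24 hours. Gain of reporter mRNA signal versus DMSO, read by capillary electrophoresis of FAM-labelled PCR products, was recorded.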

For test [7], the target named is Steroid hormone receptor ERR1 (Homo sapiens) (UniProt P11474). In words: ATG_ERRa_TRANS: Attagene TRANS-FACTORIAL HepG2 Assay for human Estrogen-Related Receptor alpha (ERRa) (AID 2282971). The settings on record: HepG2 Attagene TRANS reporter, ERRa transactivation. In outline:
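Reporter transcript induction was quantified by RT-PCR and capillary electrophoresis of FAM-labelled, HpaI-cut products after 24 h treatment of HepG2 cells carrying transiently transfected GAL4-UAS reporter units and an exogenous ERRa-Gal4 fusion; activity scored as increase over DMSO.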

For test [8], the target named is X-box-binding protein 1 (Homo sapiens) (UniProt P17861). In words: ATG_Xbp1_CIS: Attagene CIS-FACTORIAL HepG2 Assay for human X-box Binding Protein 1 (XBP1) (AID 2282972; active = hit-call score of the fitted dose curve at least 0.9, where 1 is the maximum; inactive = score below 0.9). As to conditions: HepG2 XBP1 cis-element reporter, Attagene multiplex; actives raise or lower the signal. In outline: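 Multiplexed cis-reporter readout in transfected HepG2 liver cells. Exposure lasted 24 hours. Activity in either direction was fitted against DMSO as negative control and baseline.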
X-box-binding protein 1 (Homo sapiens), sequence (P17861 whole entry, looked up): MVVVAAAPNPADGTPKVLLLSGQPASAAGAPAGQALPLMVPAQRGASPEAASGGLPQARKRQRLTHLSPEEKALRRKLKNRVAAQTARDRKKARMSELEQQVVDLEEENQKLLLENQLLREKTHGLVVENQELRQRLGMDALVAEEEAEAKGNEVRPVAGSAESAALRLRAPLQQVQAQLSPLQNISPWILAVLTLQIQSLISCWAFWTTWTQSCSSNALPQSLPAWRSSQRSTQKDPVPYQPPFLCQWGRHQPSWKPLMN

A short description of test [9]: ATG_GAL4_TRANS: Attagene TRANS-FACTORIAL HepG2 Assay for GAL4 (Internal Marker) (AID 2282976). As to conditions: HepG2 Attagene TRANS GAL4 internal marker reporter. In outline:
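First, HepG2 cells were transfected with reporter units under GAL4-UAS control. Next, they were treated with chemical for 24 h. Finally, RNA was reverse-transcribed, PCR-amplified, FAM-labelled and resolved by capillary electrophoresis, with induction scored against DMSO.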

For test [10], the target named is Glucocorticoid receptor (Homo sapiens) (UniProt P04150). Briefly: ATG_GR_TRANS: Attagene TRANS-FACTORIAL HepG2 Assay for human Glucocorticoid Receptor (GR) (AID 2282978).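 Also: activators score as hits since higher reporter transcript over DMSO is fitted.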 As to conditions: HepG2 Attagene TRANS GR reporter, mRNA transcription. In outline:
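Readout is reporter transcript from a chimeric GR-Gal4 acting on GAL4-UAS in transfected human HepG2 liver cells after 24 h exposure, quantified by RT-PCR and capillary electrophoresis. Activation fitted upward against DMSO.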

Test [11] deals with Oxysterols receptor LXR-alpha (Homo sapiens) (UniProt Q13133). Briefly: ATG_LXRa_TRANS: Attagene TRANS-FACTORIAL HepG2 Assay for human Liver X Receptor alpha (LXRa) (AID 2282980). The settings on record: HepG2 Attagene TRANS reporter, LXRa transactivation. In outline:
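Transfect HepG2 with GAL4-UAS multiplex reporter constructs (TRANS format, chimeric receptor-GAL4); treat 24 h; extract RNA, reverse-transcribe, PCR-amplify, FAM-label, HpaI-digest; resolve fragments by capillary electrophoresis. Upward response vs DMSO.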

The target of test [12] is Oxysterols receptor LXR-beta (Homo sapiens) (UniProt P55055). In words: ATG_LXRb_TRANS: Attagene TRANS-FACTORIAL HepG2 Assay for human Liver X Receptor beta (LXRb) (AID 2282981). As to conditions: HepG2 Attagene TRANS GAL4-LXRb reporter, mRNA. In outline: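 Liver-derived HepG2 cells transfected with Gal4-responsive reporters were dosed for 24 h. Activation was scored as rise in reporter mRNA, by RT-PCR and capillary electrophoresis, above DMSO baseline.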
Oxysterols receptor LXR-beta (Homo sapiens), sequence (P55055 whole entry, looked up, the tested form may be a part): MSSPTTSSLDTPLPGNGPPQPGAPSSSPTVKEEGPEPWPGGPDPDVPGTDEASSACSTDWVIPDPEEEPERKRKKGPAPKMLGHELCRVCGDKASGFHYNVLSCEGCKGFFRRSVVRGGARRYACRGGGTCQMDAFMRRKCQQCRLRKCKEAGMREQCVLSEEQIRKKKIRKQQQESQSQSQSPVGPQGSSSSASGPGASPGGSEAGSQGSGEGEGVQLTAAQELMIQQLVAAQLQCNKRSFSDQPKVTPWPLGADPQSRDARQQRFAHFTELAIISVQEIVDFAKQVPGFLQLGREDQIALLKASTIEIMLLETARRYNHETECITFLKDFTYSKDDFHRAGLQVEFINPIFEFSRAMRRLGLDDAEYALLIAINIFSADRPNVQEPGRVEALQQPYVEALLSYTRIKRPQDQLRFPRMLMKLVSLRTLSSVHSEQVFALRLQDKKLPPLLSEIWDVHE

Test [13] can be described thus: ATG_M_06_TRANS: Attagene TRANS-FACTORIAL HepG2 Assay for M06 Transcription Factor (Internal Marker) (AID 2282983).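 Also: reporter transcript level by RT-PCR then capillary electrophoresis fluorescence.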 As to conditions: HepG2 Attagene TRANS M06 internal marker reporter. Summed up: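 Background control endpoint: reporter mRNA from transiently transfected HepG2 after 24 h dosing, detected by RT-PCR with capillary electrophoresis fluorescence. Analysed for gain versus DMSO.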

Test [14] deals with Transcriptional activator Myb (Homo sapiens) (UniProt P10242). Briefly: ATG_Myb_CIS: Attagene CIS-FACTORIAL HepG2 Assay for human Myeloblastosis (Myb) Proto-Oncogene Transcription Factor (AID 2282986; active = hit-call score of the fitted dose curve at least 0.9, where 1 is the maximum; inactive = score below 0.9). As to conditions: HepG2 Attagene CIS-FACTORIAL Myb reporter transcription; actives raise or lower the signal. Summed up:
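Reporter mRNA is quantified by RT-PCR and capillary electrophoresis 24 h after dosing HepG2 cells transfected with cis-regulated reporter units, which track endogenous transcription factor activity. Gain and loss of signal are fitted versus DMSO baseline.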

The nature of test [15]: ATG_M_19_TRANS: Attagene TRANS-FACTORIAL HepG2 Assay for M19 Transcription Factor (Internal Marker) (AID 2282974). The settings on record: HepG2 Attagene TRANS-FACTORIAL M19 internal marker reporter. Summed up:
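Background-control readout: after 24 h chemical exposure of transfected HepG2 carrying GAL4-driven reporter units, RNA was reverse-transcribed, amplified, fluorescently labeled and sized by capillary electrophoresis; gain-of-signal fit against DMSO.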

Test [16] has as its target Nuclear receptor subfamily 4 group A member 2 (Homo sapiens) (UniProt P43354). Briefly: ATG_NURR1_TRANS: Attagene TRANS-FACTORIAL HepG2 Assay for human Nuclear Receptor Related Protein 1 (NURR1) (AID 2282985). The settings on record: HepG2 Attagene TRANS reporter, mRNA readout. In outline:
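Chimeric NR-Gal4 proteins were expressed in human HepG2 cells bearing GAL4-UAS reporter units, and induced reporter mRNA was quantified 24 h post-dosing by RT-PCR and capillary electrophoresis.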

In test [17] the target is Hepatocyte nuclear factor 4-alpha (Homo sapiens) (UniProt P41235). In words: ATG_HNF4a_TRANS: Attagene TRANS-FACTORIAL HepG2 Assay for human Hepatocyte Nuclear Factor 4 alpha (HNF4a) (AID 2282982). The settings on record: HepG2 HNF4a transactivation reporter, mRNA readout. In outline: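 Using HepG2 liver cells transfected with GAL4-UAS reporter units, chemical-induced mRNA increases were assessed after 24 hours. Fluorescent RT-PCR fragments were separated by capillary electrophoresis and compared with DMSO negative controls.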
Hepatocyte nuclear factor 4-alpha (Homo sapiens), sequence (P41235 whole entry, looked up, the tested form may be a part): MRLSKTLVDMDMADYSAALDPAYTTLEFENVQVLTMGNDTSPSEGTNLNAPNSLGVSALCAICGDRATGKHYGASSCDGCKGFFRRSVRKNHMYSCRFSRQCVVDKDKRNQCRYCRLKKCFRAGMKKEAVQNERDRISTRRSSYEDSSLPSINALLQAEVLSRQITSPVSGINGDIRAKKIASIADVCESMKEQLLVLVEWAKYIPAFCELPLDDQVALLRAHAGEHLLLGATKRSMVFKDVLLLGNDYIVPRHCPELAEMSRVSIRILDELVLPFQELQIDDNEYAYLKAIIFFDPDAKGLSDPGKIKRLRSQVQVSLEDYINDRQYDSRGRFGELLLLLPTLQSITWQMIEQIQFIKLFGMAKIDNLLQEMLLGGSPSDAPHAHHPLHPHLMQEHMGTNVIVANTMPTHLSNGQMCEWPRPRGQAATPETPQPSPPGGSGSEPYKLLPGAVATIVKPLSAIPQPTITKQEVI

Test [18] in a line: ATG_M_32_TRANS: Attagene TRANS-FACTORIAL HepG2 Assay for M32 Transcription Factor (Internal Marker) (AID 2282984).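 Also: transcript level of a background control reporter unit measured by RT-PCR and capillary electrophoresis.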 As to conditions: HepG2 Attagene TRANS M32 internal marker reporter. In outline: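 Fluorescence-detected mRNA induction, HepG2 liver cells, 24 h after dosing. Multiple GAL4-UAS reporter units introduced by transient transfection; background-control endpoint analysed for gain of signal against DMSO.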

The target in test [19] is Estrogen-related receptor gamma (Homo sapiens) (UniProt P62508). In words: ATG_ERRg_TRANS: Attagene TRANS-FACTORIAL HepG2 Assay for human Estrogen-Related Receptor gamma (ERRg) (AID 2282977).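 Also: hits increase reporter signal over DMSO so potencies reflect activators.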 As to conditions: HepG2 Attagene TRANS reporter, ERRg transactivation. Summed up:
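Readout: fluorescent reporter-mRNA fragments resolved by capillary electrophoresis after RT-PCR and HpaI cut. Cells: transiently transfected HepG2 carrying GAL4-UAS reporters driven by exogenous NR-Gal4 chimeras, dosed 24 h. Activity fitted upward relative to DMSO baseline.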

Values joined by “and” are separate entries in the source; they are usually repeats but may differ in a detail not shown here. Equal values may be shown once. Results filed as inconclusive are left out. More than one record can exist for a structure, and the calls need not agree. Active and inactive are the calls of the source. The calls were made as follows, unless noted: active = hit-call score of the fitted dose curve at least 0.9, where 1 is the maximum; inconclusive = response in the unintended direction; inactive = score below 0.9.

Oxysterols receptor LXR-alpha (Homo sapiens), sequence (Q13133 whole entry, looked up, the tested form may be a part): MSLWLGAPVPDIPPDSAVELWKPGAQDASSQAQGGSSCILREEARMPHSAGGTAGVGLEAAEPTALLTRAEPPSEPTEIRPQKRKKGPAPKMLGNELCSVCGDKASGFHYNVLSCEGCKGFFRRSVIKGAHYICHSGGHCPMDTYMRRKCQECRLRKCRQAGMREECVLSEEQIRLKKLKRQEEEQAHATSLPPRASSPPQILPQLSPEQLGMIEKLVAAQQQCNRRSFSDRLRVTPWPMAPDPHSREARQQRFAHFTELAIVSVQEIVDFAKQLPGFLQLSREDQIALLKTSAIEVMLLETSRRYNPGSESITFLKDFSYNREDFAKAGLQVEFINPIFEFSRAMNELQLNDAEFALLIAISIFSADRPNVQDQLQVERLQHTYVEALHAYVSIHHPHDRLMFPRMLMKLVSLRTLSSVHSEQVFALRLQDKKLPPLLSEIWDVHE
Nuclear receptor subfamily 1 group I member 3 (Homo sapiens), sequence (Q14994 whole entry, looked up, the tested form may be a part): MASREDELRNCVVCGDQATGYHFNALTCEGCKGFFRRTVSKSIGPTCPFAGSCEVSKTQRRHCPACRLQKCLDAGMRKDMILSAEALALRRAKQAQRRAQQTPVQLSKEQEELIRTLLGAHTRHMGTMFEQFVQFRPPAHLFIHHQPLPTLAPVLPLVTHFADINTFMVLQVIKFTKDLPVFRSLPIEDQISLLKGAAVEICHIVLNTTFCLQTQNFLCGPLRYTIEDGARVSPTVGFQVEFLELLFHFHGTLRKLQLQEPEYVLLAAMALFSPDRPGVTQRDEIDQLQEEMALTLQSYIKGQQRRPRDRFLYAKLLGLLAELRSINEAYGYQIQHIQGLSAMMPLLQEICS
Glucocorticoid receptor (Homo sapiens), sequence (P04150 whole entry, looked up, the tested form may be a part): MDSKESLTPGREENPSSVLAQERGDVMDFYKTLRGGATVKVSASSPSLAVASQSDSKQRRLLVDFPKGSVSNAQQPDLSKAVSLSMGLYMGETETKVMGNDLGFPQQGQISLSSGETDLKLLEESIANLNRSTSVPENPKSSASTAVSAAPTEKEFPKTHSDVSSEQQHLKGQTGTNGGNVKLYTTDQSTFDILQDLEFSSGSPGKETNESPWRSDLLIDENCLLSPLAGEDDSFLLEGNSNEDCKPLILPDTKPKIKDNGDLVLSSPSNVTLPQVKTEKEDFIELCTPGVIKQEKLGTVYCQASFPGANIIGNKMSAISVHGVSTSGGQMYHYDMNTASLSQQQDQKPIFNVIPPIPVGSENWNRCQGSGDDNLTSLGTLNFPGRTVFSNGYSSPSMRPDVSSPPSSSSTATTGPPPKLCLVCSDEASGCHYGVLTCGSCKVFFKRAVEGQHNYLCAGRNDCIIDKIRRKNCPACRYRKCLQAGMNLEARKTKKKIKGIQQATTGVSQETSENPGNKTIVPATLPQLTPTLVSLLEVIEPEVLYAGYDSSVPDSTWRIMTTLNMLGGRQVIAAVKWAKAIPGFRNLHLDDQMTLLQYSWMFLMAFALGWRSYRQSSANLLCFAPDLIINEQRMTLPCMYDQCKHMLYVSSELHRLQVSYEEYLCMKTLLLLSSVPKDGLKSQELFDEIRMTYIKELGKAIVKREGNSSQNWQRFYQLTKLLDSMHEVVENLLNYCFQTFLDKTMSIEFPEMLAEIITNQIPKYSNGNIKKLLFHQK
Transcriptional activator Myb (Homo sapiens), sequence (P10242 whole entry, looked up): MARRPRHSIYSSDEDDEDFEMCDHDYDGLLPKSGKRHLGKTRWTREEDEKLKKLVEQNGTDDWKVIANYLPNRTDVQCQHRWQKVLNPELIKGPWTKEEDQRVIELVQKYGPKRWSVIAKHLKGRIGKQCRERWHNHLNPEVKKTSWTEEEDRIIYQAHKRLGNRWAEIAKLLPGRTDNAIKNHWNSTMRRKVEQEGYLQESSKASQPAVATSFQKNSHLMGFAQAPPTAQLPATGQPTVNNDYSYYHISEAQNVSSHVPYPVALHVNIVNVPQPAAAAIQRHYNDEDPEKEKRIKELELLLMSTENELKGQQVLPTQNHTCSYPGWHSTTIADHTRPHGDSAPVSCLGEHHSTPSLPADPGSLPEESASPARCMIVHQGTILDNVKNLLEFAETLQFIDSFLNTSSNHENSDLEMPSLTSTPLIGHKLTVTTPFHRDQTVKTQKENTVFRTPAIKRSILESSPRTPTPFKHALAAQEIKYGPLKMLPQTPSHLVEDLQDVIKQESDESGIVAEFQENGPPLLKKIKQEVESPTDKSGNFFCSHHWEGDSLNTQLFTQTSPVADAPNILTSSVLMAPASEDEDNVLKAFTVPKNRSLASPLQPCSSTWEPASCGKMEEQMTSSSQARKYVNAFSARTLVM
Estrogen receptor (Homo sapiens), sequence (P03372 whole entry, looked up, the tested form may be a part): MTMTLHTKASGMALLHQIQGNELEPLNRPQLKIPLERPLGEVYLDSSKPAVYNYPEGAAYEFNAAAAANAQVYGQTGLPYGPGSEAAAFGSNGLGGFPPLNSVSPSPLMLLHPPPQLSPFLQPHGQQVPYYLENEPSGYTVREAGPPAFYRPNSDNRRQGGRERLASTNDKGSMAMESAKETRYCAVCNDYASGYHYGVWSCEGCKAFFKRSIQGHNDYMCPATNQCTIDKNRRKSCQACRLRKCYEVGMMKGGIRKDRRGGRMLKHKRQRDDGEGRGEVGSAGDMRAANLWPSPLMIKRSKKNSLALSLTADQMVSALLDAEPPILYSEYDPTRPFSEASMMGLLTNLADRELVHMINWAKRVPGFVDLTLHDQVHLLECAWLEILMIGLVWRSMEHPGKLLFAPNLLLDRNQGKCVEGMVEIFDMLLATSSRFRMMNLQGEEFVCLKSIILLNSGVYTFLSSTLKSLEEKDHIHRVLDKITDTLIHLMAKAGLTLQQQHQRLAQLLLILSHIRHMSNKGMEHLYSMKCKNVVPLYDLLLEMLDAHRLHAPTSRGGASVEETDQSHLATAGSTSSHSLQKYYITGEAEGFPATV
Nuclear receptor subfamily 4 group A member 2 (Homo sapiens), sequence (P43354 whole entry, looked up, the tested form may be a part): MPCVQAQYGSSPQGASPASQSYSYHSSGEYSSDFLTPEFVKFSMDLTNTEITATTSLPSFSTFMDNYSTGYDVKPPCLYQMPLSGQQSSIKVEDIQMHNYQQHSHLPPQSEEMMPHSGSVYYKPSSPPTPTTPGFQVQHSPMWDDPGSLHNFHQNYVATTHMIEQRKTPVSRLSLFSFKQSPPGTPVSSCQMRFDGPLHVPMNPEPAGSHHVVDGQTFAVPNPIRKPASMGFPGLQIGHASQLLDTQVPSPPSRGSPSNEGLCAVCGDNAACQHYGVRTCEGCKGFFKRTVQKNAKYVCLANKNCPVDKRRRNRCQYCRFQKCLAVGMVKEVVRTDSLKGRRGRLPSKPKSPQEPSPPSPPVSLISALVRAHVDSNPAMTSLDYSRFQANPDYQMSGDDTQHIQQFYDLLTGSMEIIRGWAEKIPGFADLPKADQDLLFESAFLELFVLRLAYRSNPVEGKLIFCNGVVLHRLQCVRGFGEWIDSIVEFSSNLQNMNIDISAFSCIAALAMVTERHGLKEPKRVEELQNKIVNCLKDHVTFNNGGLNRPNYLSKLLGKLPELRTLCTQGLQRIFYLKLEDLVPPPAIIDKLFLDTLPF

`CCCCCCCCCCCCN1CCOCC1`: the result in test [1], in [2], in [3], in test [5], in [6] and in test [7] was inactive. Besides, the result in test [9], in [10], in test [11], in test [12], in [13] and in test [14] was inactive. The AC50 in test [4] is 60.6 µM (active); in [8], 46.9 µM (active).

Consider `COc1ccc(C(C)=O)cc1`, for which the compound was called inactive in [1], in [2], in [3], in test [4], in test [5] and in test [6]. Also, the result in [8], in [15], in test [12], in test [16] and in test [14] was inactive.

For the compound `C#C[C@]1(O)CC[C@H]2[C@@H]3CCc4cc(O)ccc4[C@H]3CC[C@@]21C`, the concentration at half-maximal activity (AC50) in test [1] was 19.2 µM (active) and 19.8 µM (active); in [2] it was 152 µM (active) and 78.2 µM (active); in test [3], 100 µM (active); in [8], 59.6 µM (active) [middle of 4 runs]; in test [14] it was 156 µM (active) and 172 µM (active). Further, the call in test [1], in [2], in test [3], in test [8], in test [15] and in test [9] was inactive. Further, the compound was classed as inactive in test [10], in [11], in test [12], in test [17], in test [13] and in test [18]. Also, the call in test [14] was inactive.

On to `CCCCOCCOCCOCCO`, for which the compound was called inactive in [1], in [2], in [3], in [4], in [5] and in test [6]. Also, the compound was called inactive in [7], in test [8], in test [15], in [9], in test [19] and in test [11]. Further, the compound was called inactive in test [12], in [17], in test [18], in test [16] and in [14].
